# Results: article PMC5540273 (PLoS ONE, 2017)
# Assays:
# Settings in all cases: concentration: 1 μM, replicates: in singlicate; n = 1
# [1] = system: T1, RSK1(Kin.Dom.2-C-terminal)
# T1 construct: gene RPS6KA1
# [2] = system: T2, RSK2(Kin.Dom.1-N-terminal)
# T2 construct: gene RPS6KA3
# [3] = system: T3, RSK2(Kin.Dom.2-C-terminal)
# T3 construct: gene RPS6KA3
# [4] = system: T4, RSK3(Kin.Dom.1-N-terminal)
# T4 construct: gene RPS6KA2
# [5] = system: T5, RSK3(Kin.Dom.2-C-terminal)
# T5 construct: gene RPS6KA2
# [6] = system: T6, RSK4(Kin.Dom.1-N-terminal)
# T6 construct: gene RPS6KA6
# [7] = system: T7, RSK4(Kin.Dom.2-C-terminal)
# T7 construct: gene RPS6KA6
# [8] = system: S6K1
# [9] = system: SBK1
# [10] = system: SGK2
# [11] = system: SGK3
# [12] = system: SGK
# [13] = system: SIK2
# [14] = system: SIK
# [15] = system: SLK
# [16] = system: T8, SNARK
# T8 construct: gene NUAK2
# [17] = system: SNRK
# [18] = system: SRC
# [19] = system: SRMS
# [20] = system: SRPK1
# 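Note: KINOMEscan kinase panel screen.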
SMILES,%Inh [1] [%],%Inh [2] [%],%Inh [3] [%],%Inh [4] [%],%Inh [5] [%],%Inh [6] [%],%Inh [7] [%],%Inh [8] [%],%Inh [9] [%],%Inh [10] [%],%Inh [11] [%],%Inh [12] [%],%Inh [13] [%],%Inh [14] [%],%Inh [15] [%],%Inh [16] [%],%Inh [17] [%],%Inh [18] [%],%Inh [19] [%],%Inh [20] [%]
COc1ccc(CSc2nnc(-c3ccc4ncsc4c3)o2)cc1C(F)(F)F,0,0,0,0,0,0,9,0,0,0,0,2,0,11,15,0,0,3,0,10
COc1ccc2cc(-c3nc(-c4ccccc4C(C)C)[nH]c3-c3ccncc3)ccc2c1 [SB-660566],0,3,18,19,0,25,11,8,2,0,0,0,0,0,78,0,0,0,0,7
CC(=O)c1c(C)c2cnc(Nc3ccn(C)n3)nc2n(C2CCCC2)c1=O,4,0,0,0,0,0,0,0,0,0,26,0,0,0,34,6,0,0,0,0
O=C(Nc1n[nH]c2nc(-c3cccs3)c(Br)cc12)C1CCCC1 [SB-743341],0,15,0,0,0,26,0,2,0,0,40,0,0,17,38,34,19,7,0,0
Cl.Cl.Cl.N#Cc1ccc(CCNc2nccc(-c3cccc(CN4CCNCC4)c3)n2)cc1 [GSK2137462],0,0,0,0,13,0,31,34,24,0,10,0,2,0,6,12,0,15,2,21
Cc1c(Cn2c(C)c(C)n3c(=O)cc(N4CCOCC4)nc23)cccc1C(F)(F)F [GSK2328680],0,0,2,7,0,0,5,0,22,0,0,16,0,0,22,0,0,0,0,6
Cc1ccc(NC(=O)Nc2ccc(Cl)cc2)cc1-c1ccc(C(=O)Nc2ccncc2)cc1 [GSK1398472],0,2,6,15,0,0,20,8,19,8,13,0,11,20,12,0,0,8,0,0
CN1c2ccc(-c3ccc(C(N)=O)cc3)cc2-c2[nH]ncc2S1(=O)=O,47,17,35,0,41,0,38,0,0,8,0,0,10,8,2,0,0,7,4,0
Cc1ccc(NC(=O)Nc2ccccc2F)cc1-c1ccc(C(=O)Nc2ccncc2)cc1 [GSK1398477],0,9,6,20,0,0,14,13,28,0,0,0,22,15,34,0,0,27,0,52
CC[C@@H]1CO[C@H](C(=O)Nc2ccccc2)CN1c1cc(-c2ccc3c(N)n[nH]c3c2)nc(NC)n1 [GSK2376236],31,0,2,26,16,0,7,0,0,0,9,19,0,0,16,26,5,0,0,32
Cc1c(Cn2c3ccccc3n3c(=O)cc(N4CCOCC4)nc23)cccc1C(F)(F)F [GSK2306394],0,4,30,5,1,0,11,0,9,0,0,15,0,0,5,0,0,1,0,41
CCn1c(-c2ccccc2)nc2cnccc21 [SB-733416],0,1,23,28,0,8,0,22,9,9,0,9,5,3,28,0,0,0,0,11
CS(=O)(=O)CCNCc1nc(-c2ccc3ncnc(Nc4ccc(OCc5ccccc5)c(Cl)c4)c3c2)cs1.Cl [GW582764],0,15,2,9,0,0,8,6,23,0,0,11,0,6,14,0,0,0,0,10
CCc1ccc(-c2ccc3c(c2)-c2n[nH]cc2S(=O)(=O)N3C)cc1,30,7,52,5,17,1,20,0,0,0,0,0,13,29,0,0,1,0,1,0
O=C1NC(=O)C(c2ccc(Cl)cc2)=C1Nc1ccc(O)cc1 [SB-340867],0,13,0,0,0,0,0,0,0,0,6,0,0,0,9,0,0,0,0,18
COC(=O)c1cccc(NC(=O)NC2CCN(c3ccnc(Nc4ccc(F)cc4)n3)C2)c1 (stereo not drawn) [GSK1379725],0,5,0,3,0,0,0,0,17,0,0,0,0,2,0,0,0,0,0,23
COc1nccc(-c2c(-c3ccc(F)cc3)ncn2CCCN2CCOCC2)n1 [SB-282852],11,27,17,0,38,0,36,29,0,36,0,13,0,0,30,0,0,0,0,0
O=c1cc(N2CCOCC2)nc2n(Cc3cccc(Cl)c3Cl)c3ccccc3n12 [GSK2299009],5,19,53,4,0,0,5,14,28,37,4,31,18,16,39,16,0,0,0,19
CNc1cc(-c2ccc3c(N)n[nH]c3c2)nc(N)n1 [GSK2224810],26,14,0,1,0,37,37,0,7,0,7,0,13,0,0,2,0,0,0,46
CCn1c(-c2c(N)noc2C)nc2cnccc21 [SB-737856],0,16,8,15,0,0,22,0,15,0,0,0,0,0,4,0,0,0,0,0
COC(=O)C(NC(=O)NC1CCN(c2ccnc(Nc3ccc(F)cc3)n2)C1)c1ccccc1 (stereo not drawn) [GSK1379712],18,0,38,0,11,0,7,0,8,8,2,2,3,0,4,5,0,0,0,0
